PubChem BioAssay AID720722 (Molecular Libraries Program, Specialized Chemistry Center, …, 2013)
Active and inactive are the calls of the source. Cut-off not given; nearly all actives show IC50 up to about 12 µM.

assay: mitochondrial permeability transition pore inhibitors, dose response, biochemical, absorbance, isolated mitochondria, dry powder samples (AID 720722); conditions: isolated mitochondria swelling

IC50, active:
COc1ccc(Cl)cc1C(=O)Nc1ccc(CN2CCCCC2)cc1 5.08 µM, N#Cc1c(NCCN)nc(-c2ccco2)c2c1CCCC2 8.12 µM, C=CCNCCOc1ccc(C(C)(C)c2ccccc2)cc1 12.4 µM, CN(C)CCCN1c2ccccc2Sc2ccc(Cl)cc21 2.5 µM, N=c1sccn1CC(=O)Nc1cccc(Oc2ccccc2)c1 2.92 µM, CCOC(=O)N1CCN(S(=O)(=O)c2ccc(C(=O)N(CCCN(C)C)c3nc4c(C)c(C)ccc4s3)cc2)CC1 5.28 µM, CC(C)(C)c1ccccc1OCCCCCNCCO 3.67 µM, C=CCNCCOCCOc1ccc(Cl)cc1C(C)(C)C 4.04 µM, CCN(CC)CCCN=Cc1c(O)n(Cc2ccccc2)c(=O)c2ccccc12 3.34 µM, COC(=O)c1c(NC(=O)C2CCCCC2)sc2c1CC(C)(C)NC2(C)C 3.64 µM, COc1cc(CNCCO)cc(Cl)c1OCc1ccccc1Cl 2.69 µM, CN1CCC[C@@H]1CCO[C@](C)(c1ccccc1)c1ccc(Cl)cc1 4.43 µM, C=CCNCCCOc1ccc(C)cc1Br 11.6 µM, Cc1cc(C)c2nc(N(CCCN(C)C)C(=O)c3ccc(S(=O)(=O)N4CCCCCC4)cc3)sc2c1 2.07 µM, COc1ccc(-n2cc(CNC3CCN(C)CC3)c(-c3cccc(F)c3)n2)cc1 2.03 µM, COc1cc(NC(=O)c2cc(-c3cccc(O)c3)on2)cc(OC)c1OC 0.391 µM, Cc1ccc2nc(N(CCCN(C)C)C(=O)CCc3ccccc3)sc2c1 1.58 µM, O=C(CC1NCCc2ccccc21)Nc1ccc(Cl)cc1 (stereo not given) 2.78 µM, CC1CCCN(CCC(=O)c2ccc(Br)cc2)C1 (stereo not given) 3.14 µM, COCCCNCCCOc1ccc(Cl)cc1C(C)(C)C 4.04 µM, CCN(CC)c1ccc(NC(=O)c2cc(Cl)ccc2OC)cc1 5.7 µM, Cc1ccc2nc(N(CCN(C)C)C(=O)/C=C/c3cccs3)sc2c1 3.33 µM, Cc1cc(C)c2nc(N(CCCN(C)C)C(=O)C3=COCCO3)sc2c1 3.11 µM, CNCCC=C1c2ccccc2CCc2ccccc21 8.45 µM, COc1ccc(C)c2sc(N(CCCN(C)C)C(=O)CS(=O)(=O)c3ccc(F)cc3)nc12 3.9 µM
